# Assay results: PubChem BioAssay (EPA / NIEHS)
# Records with an inconclusive call do not appear. The source made the active and inactive calls. Rule for the calls: active = hit-call score of the fitted dose curve at least 0.9, where 1 is the maximum; inconclusive = response in the unintended direction; inactive = score below 0.9.
# Target: PGR (gene 5241) (UniProt P06401)
# Assay: TOX21_PR_LUC_Followup_Antagonist: Tox21 HEK293 Progesterone Receptor (PR) Antagonism Luciferase Follow-Up Assay (AID 2283938);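 note: curve fitted upward as signal gain over DMSO baseline despite antagonist label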
# Text: TOX21_PR_LUC_Followup is a secondary assay for specificity for the TOX21_PR_BLA_Agonist assay. To differentiate true PR agonists from cytotoxic substances, this follow up assay is multiplexed with a cell viability assay.TOX21_PR_LUC_Followup_Antagonist is one of one assay component(s) measured or calculated from the TOX21_PR_LUC_Followup assay. It is designed to make measurements of luciferase induction, a form of inducible reporter, as detected with bioluminescence signals by CellTiter-Glo Luciferase-coupled ATP quantitation technologyData from the assay component TOX21_PR_LUC_Followup_Antagonist was analyzed into 1 assay endpoint. This assay endpoint, TOX21_PR_LUC_Followup_Antagonist, was analyzed in the positive analysis fitting direction relative to DMSO as the negative control and baseline of activity. Using a type of inducible reporter, gain-of-signal activity can be used to understand changes in the reporter gene as they relate to the gene NR3C3. Furthermore, this assay endpoint can be referred to as a primary readout, because the performed assay has only produced 1 assay endpoint. To generalize the intended target to other relatable targets, this assay endpoint is annotated to the nuclear receptor target family, where the subfamily is steroidal.
# Quality Control Precautions: Maintain cells below 85-90% confluence in culture medium. For assay purpose, the cells should be cultured in assay medium with 10% charcoal stripped FBS for 5 days with alternate day medium changed to fresh medium. Especially while in assay culture, the cells should not reach more than 85% confluence as they would become harder to detach if they reach over confluence.Assay Protocol: HEK293-PR-A-luc cells were dispensed at 3,000 cells/5 uL/well of culture medium into white wall/solid-bottom 1536-well plates using a Multidrop Combi (ThermoFisher Scientific, Waltham, MA) dispenser. After the assay plates were incubated at 37C and […] for 5 h, 23 nL of compounds dissolved in DMSO, positive controls or DMSO only was transferred to the assay plate by a Pintool station (Kalypsys, San Diego, CA). The plates were incubated at 37C and […] for 16 h. Then 4 uL of ONE-Glo reagent (Promega, Madison, WI) was added to each plate using a BioRAPTR Flying Reagent Dispenser (FRD) workstation (Beckman Coulter, Indianapolis, IN, USA) and luminescence was quantified on a ViewLux (PerkinElmer, Shelton, CT) plate reader after 30 min incubation at room temperature.
# Chain of PGR (gene 5241) (P06401 whole entry, looked up): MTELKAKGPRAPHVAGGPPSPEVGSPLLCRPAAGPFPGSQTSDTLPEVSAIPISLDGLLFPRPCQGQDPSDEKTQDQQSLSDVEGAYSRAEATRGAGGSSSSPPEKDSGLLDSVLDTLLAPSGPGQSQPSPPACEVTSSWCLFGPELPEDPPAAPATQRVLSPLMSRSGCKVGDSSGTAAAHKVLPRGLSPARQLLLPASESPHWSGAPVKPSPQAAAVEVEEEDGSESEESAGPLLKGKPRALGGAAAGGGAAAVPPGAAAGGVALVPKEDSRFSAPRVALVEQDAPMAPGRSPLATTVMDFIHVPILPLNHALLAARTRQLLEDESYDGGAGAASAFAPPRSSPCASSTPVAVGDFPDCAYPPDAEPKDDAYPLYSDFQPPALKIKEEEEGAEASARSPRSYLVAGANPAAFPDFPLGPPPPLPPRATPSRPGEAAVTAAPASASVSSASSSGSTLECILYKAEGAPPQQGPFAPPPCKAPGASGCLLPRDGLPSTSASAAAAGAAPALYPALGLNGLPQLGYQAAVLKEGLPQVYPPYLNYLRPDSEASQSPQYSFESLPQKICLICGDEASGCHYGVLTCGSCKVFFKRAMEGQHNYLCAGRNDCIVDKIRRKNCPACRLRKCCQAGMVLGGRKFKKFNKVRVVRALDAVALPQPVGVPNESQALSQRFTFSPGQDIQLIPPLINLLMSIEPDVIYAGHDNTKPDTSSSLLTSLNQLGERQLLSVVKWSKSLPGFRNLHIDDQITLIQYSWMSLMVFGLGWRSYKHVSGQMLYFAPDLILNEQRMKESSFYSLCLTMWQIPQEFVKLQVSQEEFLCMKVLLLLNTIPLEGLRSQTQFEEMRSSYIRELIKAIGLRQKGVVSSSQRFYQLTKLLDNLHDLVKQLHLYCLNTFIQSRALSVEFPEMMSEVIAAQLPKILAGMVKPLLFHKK
Compound,AC50,outcome
C[C@H]1CCC[C@H](O)CCCCCc2cc(O)cc(O)c2C(=O)O1,10.1 µM (active),–
CCC(=O)O[C@@H]1C=C2CCC3C(CCC4(C)C3CC[C@@H]4OC(=O)CC)C2CC1 (some centres not stated),–,inactive
C=CC[C@]1(O)CC[C@H]2[C@@H]3CCC4=CC(=O)CCC4=C3C=C[C@@]21C,–,inactive
CCOP(=S)(OCC)Oc1cc(Cl)c(Br)cc1Cl,5.76 µM (active),–
CC[C@H]1C[C@H]2[C@@H]3CCC4=CC(=O)CC[C@@H]4[C@H]3CC[C@]2(C)[C@H]1O,–,inactive
C[C@]12Cc3nonc3C[C@@H]1CC[C@@H]1[C@@H]2CC[C@@]2(C)[C@H]1CC[C@]2(C)O,–,inactive
O=C(CBr)Nc1ccc(Cl)cc1C(=O)c1ccccc1F,–,inactive
CC1COC2(c3ccccc3Cl)c3cc(Cl)ccc3NC(=O)CN12 (configuration not stated),–,inactive
N#Cc1cc(I)c(O)c(I)c1,29.9 µM (active),–
C#C[C@]1(O)CC[C@H]2[C@@H]3CCC4=CC(=O)CCC4=C3C=C[C@@]21CC,–,inactive
COP(=S)(NC(C)C)Oc1ccc(C)cc1[N+](=O)[O-] (configuration not stated),21.2 µM (active),–
Nc1ccc(Cl)cc1C(=O)c1ccccc1F,–,inactive
C=C1C[C@@H]2[C@H](CC[C@]3(C)C(=O)CC[C@@H]23)[C@@]2(C)C=CC(=O)C=C12,–,inactive
COc1ccc2c(c1OC)CN1CCc3cc4c(cc3C1C2)OCO4 (configuration not stated),11.5 µM (active),–
C[C@]12C/C(=C/O)C(=O)C[C@@H]1CC[C@@H]1[C@@H]2CC[C@@]2(C)[C@H]1CC[C@]2(C)O,–,inactive
C[C@]12C=CC(=O)C=C1CC[C@@H]1[C@@H]2CC[C@@]2(C)[C@H]1CC[C@]2(C)O,–,inactive

Compound,AC50,outcome
O=[N+]([O-])c1ccc2ccc3cccc4ccc1c2c34,13 µM (active),–
C[C@]12Cc3cn[nH]c3C[C@@H]1CC[C@@H]1[C@@H]2CC[C@@]2(C)[C@H]1CC[C@]2(C)O,–,inactive
C[C@]12CC[C@H]3[C@@H](CCC4=CC(=O)CC[C@@H]43)[C@@H]1CC[C@@H]2OC(=O)CCc1ccco1,–,inactive
CC[C@]1(O)CC[C@H]2[C@@H]3CCC4=CCCC[C@@H]4[C@H]3CC[C@@]21C,–,inactive
CC(C)(c1cc(Cl)c(O)c(Cl)c1)c1cc(Cl)c(O)c(Cl)c1,17.2 µM (active),–
CCOC(=O)C1(c2ccccc2)CCN(CCC(C#N)(c2ccccc2)c2ccccc2)CC1,–,inactive
CC(=O)O[C@H]1CC[C@@]2(C)C(=CC[C@@H]3[C@@H]2CC[C@]2(C)C(=O)CC[C@@H]32)C1,–,inactive
C[C@]12CC[C@H]3[C@@H](CCC4=CC(=O)CC[C@@H]43)[C@@H]1CC[C@@H]2OC(=O)CCc1ccccc1,–,inactive
C[C@]12CC[C@H]3[C@@H](CCC4=CC(=O)CC[C@@H]43)[C@@H]1CC[C@@H]2OC(=O)CCC1CCCCC1,–,inactive
CCC1COC(Cn2cncn2)(c2ccc(Cl)cc2Cl)O1 (configuration not stated),36.3 µM (active),–
O=C1CN=C(c2ccccc2)c2cc(Cl)ccc2N1CC1CC1,–,inactive
C[C@]12CC[C@H]3[C@@H](CC[C@@]45O[C@@H]4C(O)=C(C#N)C[C@]35C)[C@@H]1CC[C@@H]2O,–,inactive
C[C@]12CC[C@H]3[C@@H](CCC4=CC(=O)CC[C@@H]43)[C@@H]1CC[C@@H]2O,–,inactive
C[C@]12CCC(=O)C(O)=C1CC[C@@H]1[C@@H]2CC[C@]2(C)C(=O)CC[C@@H]12,–,inactive
C[C@]1(O)CC[C@H]2[C@@H]3CCC4=CC(=O)CC[C@]4(C)[C@@]3(F)[C@@H](O)C[C@@]21C,–,inactive
O=C1C(Cl)C(CCl)CN1c1cccc(C(F)(F)F)c1 (configuration not stated),–,inactive
